This is a sample that favours compounds with a hit; in the whole collection about 21% have one here.
Pf growth 96h: P. falciparum growth inhibition at 96 hours | AID 504834 | hit rate 6.9% among 320,000 | Potency, µM (highest dose often 28.7 µM), usual class: inhibitors | P. falciparum luciferase reporter growth, 96 h; active = well fitted inhibition curve with a large enough effect; inconclusive = small, poorly fitted or top-dose-only effect, or another doubt; inactive = no such curve, though single readings can be large or run the other way
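Erythrocytes infected with luciferase-expressing P. falciparum were dispensed at 2% hematocrit and 0.05% parasitemia (final), then incubated with compounds 96 hours at 37 C in 5% CO2. Luminescence after detection reagent addition reported growth.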
CHX counter: counter-screen for Shiga toxin inhibitors: cycloheximide protein synthesis inhibition; hit rate 12% among 300,000; AID 2314; cell reporter, cycloheximide protein synthesis inhibition counterscreen; max response, %; in the data active = max response mostly above about 13%, no sharp cut-off; inactive = mostly below about 14%; note: read at 38.3 µM for the half of the compounds with a filed dose
Shiga toxin inh: blocks Shiga toxin action in Vero cells; hit rate 9.2% among 290,000; inhibition, % at 38.7 µM; Vero cells, Shiga toxin protein synthesis inhibition reporter; in the data active = inhibition mostly above about 28%, no sharp cut-off; inactive = mostly below about 43%
Pf growth 48h: P. falciparum growth inhibition at 48 hours (one generation). Potency, µM (series often up to 28.7 µM), usual class: inhibitors. hit rate 5.9% among 310,000. P. falciparum luciferase growth in erythrocytes, 48 h; active = well fitted inhibition curve with a large enough effect; inconclusive = small, poorly fitted or top-dose-only effect, or another doubt; inactive = no such curve, though single readings can be large or run the other way
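Firefly luciferase activity from engineered P. falciparum reports growth; inhibitors lower the luminescent signal. Cultures contained 2% hematocrit erythrocytes at 0.1% final parasitemia.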
SARS PLP yeast: blocks SARS-CoV papain-like protease in a yeast assay; S. cerevisiae expressing SARS-CoV PLpro, growth rescue; Potency, µM (doses to about 32.9 µM), actives largely listed as activators; hit rate 0.19% among 330,000; AID 485353; note: nearly all actives have a fitted effect of over 55% in size
NS1 inh: inhibitors of influenza NS1 protein function; Potency, µM (top dose mostly 46.1 µM); hit rate 0.4% among 270,000; AID 2326; note: actives are rising curves; nearly all actives have a fitted effect of over 50% in size
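Recovery from NS1-induced slow growth read by OD600 in budding yeast switched to galactose assay medium (pH 6.0, -URA) at 1:100 dilution. Compound 23 nl per well; the matching strain lacking NS1 serves as control.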
Large screens that a line does not name were inactive. Unless noted, calls come from the whole dose curve.

COc1ccc(C(=O)O/N=C(\C)c2nccs2)cc1	CHX counter 26.4
C/C(=N\Nc1ccccn1)c1ccc(C#N)cc1	CHX counter 25, Shiga toxin inh 43 (no result: NS1 inh)
COc1cc(CCC(=O)N2CCN(c3cccc(C)c3C)CC2)cc(OC)c1OC	Pf growth 96h inconclusive, Pf growth 48h inconclusive
COC(=O)c1ccccc1NC(=O)C(C)Oc1ccccc1 (stereo not given)	Pf growth 48h 7.4µM
Cc1ccc2oc(=O)c3cc(C(=O)NCCCN4CCN(C)CC4)sc3c2c1	none
CN1CCN(C(=O)c2cccc(COc3cc(Cl)ccc3Cl)c2)CC1	CHX counter 48.0, Shiga toxin inh 102.6 (no result: Pf growth 96h)
OCCNc1cnc2ccccc2n1	CHX counter 19, Shiga toxin inh 51 (no result: NS1 inh)
C/C(Cn1nnc([N+](=O)[O-])n1)=N\NC(=O)c1ccc(O)cc1	Pf growth 96h inconclusive, CHX counter 23, Shiga toxin inh 62, Pf growth 48h inconclusive
CCc1ccc2[nH]cc(C(=O)OCCOC)c(=O)c2c1	Pf growth 96h 10µM, Pf growth 48h 1.5µM
COc1cc(C(=O)N/N=C(\C)Cn2nc([N+](=O)[O-])cc2C)ccc1O	none
CC1CCCN(CCCNC(=O)c2ccc(NC(=O)C3=CSCCO3)cc2)C1 (stereo not given)	Pf growth 96h inconclusive, SARS PLP yeast inconclusive
O=C(Cn1cc2c(n1)CCCCC2)Nc1c(F)c(F)cc(F)c1F	Pf growth 96h 15µM (no result: Pf growth 48h)
CC(Oc1ccc2ccc(=O)oc2c1)C(=O)c1ccccc1 (stereo not given)	none
O=C(CC12CC3CC(CC(C3)C1)C2)Nc1cccc2ncccc12	Pf growth 96h inconclusive (no result: Pf growth 48h)
OC(COc1ccc(OCC(O)CN2CCCCC2)cc1)CN1CCCCC1 (stereo not given)	Pf growth 48h inconclusive (no result: Shiga toxin inh)
COc1ccc(O)c(CN2CCCC(N3CCN(c4ccccc4OC)CC3)C2)c1 (stereo not given)	Pf growth 48h inconclusive
c1ccc(-c2nccc(-c3ccco3)n2)nc1	Pf growth 96h inconclusive, Shiga toxin inh 42
CCc1ccc(OC)c(-c2csc(N)n2)c1	Pf growth 96h 11.7µM
CN(C)C(=O)NC1CCCCCCC1	none (no result: Pf growth 96h, Pf growth 48h, SARS PLP yeast, NS1 inh)
O=C(NCC(c1cccs1)N1CCOCC1)c1ccccc1NS(=O)(=O)c1cc([N+](=O)[O-])ccc1Cl (stereo not given)	Pf growth 96h 13.1µM, Pf growth 48h inconclusive
CC(C)c1ccc(NC(=O)Cc2c(C(=O)O)n(C)c3ccccc23)cc1	Pf growth 96h inconclusive (no result: Pf growth 48h)
Cc1c(/C=N/n2cnnc2)c2ccccc2n1CCOc1ccccc1	Pf growth 96h inconclusive, Pf growth 48h 13.1µM (no result: NS1 inh)
Cc1cc(C(=O)Cn2nnc3ccccc3c2=O)c(C)n1-c1ccccc1F	CHX counter 46 (no result: Pf growth 96h)
Cc1cc(N2CCCC2)nc2ccc(NC(=S)NC(C)C)cc12	Pf growth 48h 10µM (no result: NS1 inh)
CCc1ccc2[nH]c3nc(SCc4nnc(-c5ccc(C)cc5)o4)nnc3c2c1	Pf growth 96h inconclusive
COc1ccc(C(=O)COc2ncnc3cc(Cl)ccc23)cc1	none
Fc1ccc(OCc2nnc(-c3ccccc3Br)o2)c(Cl)c1	Pf growth 96h inconclusive, CHX counter 15.1, Shiga toxin inh 108.7
O=c1cc(CO)occ1OCc1ccccc1	none (no result: Pf growth 96h)
Cn1c(Cc2ccccc2)nnc1SCC(=O)Nc1ccccc1N1CCOCC1	none
COc1cccc(N/C(=N/C(=S)Nc2ccc(C)cc2C)Nc2nc(C)cc(C)n2)c1	Pf growth 96h 3.29µM, Pf growth 48h 4.15µM
Cc1ccccc1-n1nc(C)c2cc(C(=O)N3CCN(S(=O)(=O)c4ccc(Cl)cc4)CC3)sc21	Pf growth 96h 1.85µM, Pf growth 48h 5.22µM
C/C(Cn1nnc([N+](=O)[O-])n1)=N\NC(=O)c1ccc(Cl)c(Cl)c1	Pf growth 96h inconclusive, Pf growth 48h inconclusive
Cc1ccc(C)[n+](CC(=O)N2CCCCC2)c1	none
CCOC(=O)C(=O)NCC(c1cccs1)S(=O)(=O)c1ccc(Cl)cc1 (stereo not given)	none
C=CCOc1ccc(C2/C(=C(/O)c3ccc4c(c3)CC(C)O4)C(=O)C(=O)N2CCCN2CCOCC2)cc1 (stereo not given)	Pf growth 96h inconclusive
CC1(C)CC(=O)C=C(Nc2ccc(C(=O)O)c(O)c2)C1	Pf growth 96h inconclusive
CN(C)C/C=C(\c1ccc(Br)cc1)c1cccnc1	Pf growth 96h inconclusive, Pf growth 48h 15µM (no result: CHX counter, Shiga toxin inh, SARS PLP yeast)
O=C(Nc1ccc(Br)cc1)c1cc([N+](=O)[O-])cc([N+](=O)[O-])c1	Pf growth 48h 2.6µM (no result: Shiga toxin inh)
Cc1ccc(-n2nc(C)c3c2OC(N)=C(C#N)C3c2cccs2)cc1 (stereo not given)	CHX counter 17

Assay outcomes as filed in PubChem.
